Compounds without any hit were thinned out: in the full panel of roughly 79,000, 15% have a hit. Unmarked numbers belong to inactive results. Activity calls are given as the source filed them. No stated cut-off is given here; in the data, active means growth inhibition above about 70%; inactive means the rest.
How the values were obtained:
[1] = NCI Yeast Anticancer Drug Screen. Data for the rad50 strain (AID 155);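 further: 0% = growth of vehicle-only cultures of the same strain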; conditions: S. cerevisiae rad50 strain growth inhibition; at 50.0 µM; hits give high values
In short: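 Relative growth inhibition (compound vs vehicle) was measured in yeast with a defined repair-gene alteration.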

[2] = NCI Yeast Anticancer Drug Screen. Data for the mec2-1 strain (AID 157); conditions: S. cerevisiae mec2-1 strain, at 50.0 µM, hits give high values
In short: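 Test agents were screened against the mec2-1 yeast strain, with defined DNA repair or cell cycle alteration. Growth was scored as inhibition against vehicle-only controls.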

[3] = NCI Yeast Anticancer Drug Screen. Data for the sgs1 mgt1 strain (AID 161);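 further: 0% = growth of cultures given vehicle only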; conditions: S. cerevisiae sgs1 mgt1 strain, at 50.0 µM, hits give high values
In short: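 Inhibition of yeast growth, normalised to vehicle-treated controls, is reported for a strain bearing genetic alterations in DNA damage repair.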

[4] = NCI Yeast Anticancer Drug Screen. Data for the cln2 rad14 strain (AID 165);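 further: 0% = growth equal to vehicle treated cultures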; conditions: S. cerevisiae cln2 rad14 strain, at 50.0 µM, hits give high values
In short: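 Growth of compound-exposed yeast (cln2 rad14 genotype) measured and expressed as inhibition relative to vehicle.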

[5] = NCI Yeast Anticancer Drug Screen. Data for the bub3 strain (AID 167); conditions: S. cerevisiae bub3 mutant strain, at 50.0 µM, hits give high values
In short: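 Screening used yeast with an engineered genetic alteration affecting cell cycle control. Compound-exposed cultures were compared with vehicle cultures, and reduced growth was taken as inhibition.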

[6] = NCI Yeast Anticancer Drug Screen. Data for the mlh1 rad18 strain (AID 175); conditions: S. cerevisiae mlh1 rad18 strain growth inhibition; at 50.0 µM; hits give high values
In short: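 In this whole-cell yeast screen, a strain with altered DNA damage repair is challenged with compound, and its growth is measured against matched vehicle-treated controls.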

SMILES | growth inhibition [1] | growth inhibition [2] | growth inhibition [3] | growth inhibition [4] | growth inhibition [5] | growth inhibition [6]
CCN(CCOC(=O)Nc1ccc(Cl)cc1)C(=O)Nc1ccc(Cl)cc1 | -1.75% | -36.8% | 16.4% | 2.8% | -8.55% | -18.2%
C=C1C(=O)O[C@H]2/C=C(/C)C3=CC(=O)[C@@](C)(C[C@@H](OC(=O)/C(C)=C\C)C12)O3 (stereo partly specified) | 73.5% (active) | 80.8% (active) | 81.2% (active) | 64.8% | 77.9% (active) | 75.8% (active)
COc1ccc(-c2cc(=O)c3c(O)cc(O)cc3o2)c(OC)c1OC | -22.2% | -17.7% | -21.1% | 6.95% | -26.6% | 4.05%
CCCCCCCC/C=C\CCCCCCCC(=O)Cl | -19% | -33.8% | -14% | -55.9% | -8.85% | -23.1%
CC/C(=C\c1ccccc1O)c1ccncc1 | 2.2% | -8.5% | 2.5% | 1.85% | 23.1% | -0.65%
COC(=O)C(O)CC1=CC[C@@H]2CC=C[C@H]12 (stereo partly specified) | 27.7% | 1.7% | 13.7% | 3.7% | 27.5% | -7.65%
CC(C)(C)c1onc2c1C(=O)c1ccccc1-2 | -3.7% | -2.55% | 1.35% | -5.9% | 25.9% | -2.75%
Cc1ccc(S(=O)(=O)c2scc(-c3ccccc3)c2C)cc1 | -47.2% | -57.8% | -31.1% | -8.7% | -17.9% | -13.2%
CN(C)c1ccc(C(Cc2ccccc2)C2NC(=S)NC2=O)cc1 (stereo unspecified) | -6% | -34.5% | 11.2% | 11.3% | 7.7% | -40.5%
CC1(C)COC(c2cc(Br)ccc2Br)=N1 | 4.9% | -16.2% | 7% | 3.45% | -3.3% | 1.35%
O=C(CNC(=O)C(CCC(=O)OCc1ccccc1)NC(=O)OCc1ccccc1)NCC(=O)Oc1ccc([N+](=O)[O-])cc1 (stereo unspecified) | 25.1% | 13.6% | 10.3% | 9.3% | 4% | 18.1%
Cc1ccccc1NC(=O)C(=O)CC(=O)c1sc(Nc2ccccc2[N+](=O)[O-])nc1C | 8.8% | -7.45% | -7.4% | -10.3% | -0.3% | -2.9%
CCOC(CSc1cc(C)c2ccccc2n1)OCC | 14.1% | -0.05% | -11.2% | 3.35% | 0.2% | -15.2%
CCN(CC)C(=O)c1ccc[n+](CCC(N)=O)c1 | -1.05% | -17.8% | -3% | 14.8% | -8.5% | 6.6%
COC(=O)c1c(C)ccc(C)c1C(=O)c1c(C)cc(C)cc1C | -14.6% | 11.5% | 5% | -28.1% | 24.3% | 4.1%
COC(=O)Nc1nc2ccc(C3c4c(n[nH]c4C)CC(C)(O)C3C(C)=O)cc2[nH]1 (stereo unspecified) | 20.4% | 3.85% | -7.3% | -6.5% | 0.45% | 10.6%
CCN(CC)C(=O)CNC(=O)c1c2nc3c(C(=O)NCC(=O)N(CC)CC)ccc(C)c3oc-2c(C)c(=O)c1N | 16.9% | 33.9% | 8.95% | 32.9% | 10.9% | 30.6%
Nc1cccc(CCc2nc(N)nc(N)c2-c2ccc(Cl)cc2)c1 | 0.6% | 21.6% | 13.8% | 3.2% | 8.85% | -14.3%
COc1cc(CNc2ccc3nc4n(c(=O)c3c2)CCCCC4)cc(OC)c1OC | -9.7% | 13.4% | 7.3% | -19.2% | -15.9% | -21.2%
c1ccc(C(=C2CCCCCCCCCCCCC2)c2ccccc2)cc1 | -25.2% | 2.9% | -2.9% | -2% | 25% | -24%
CC1=C(c2ccccc2)OS(=O)(=O)CC1N(C)C (stereo unspecified) | -2.6% | -16.4% | -1.65% | -6.95% | -7.4% | -2.35%
